# IL1B secr inh – inhibitors of inflammasome signaling (IL-1 beta secretion) | THP-1 LPS/ATP IL-1B secretion, AlphaLISA, 16 h; stronger effect = lower value | activity change, % at 57.5 µM | 360,000 tested, 4.7% active | AID 743279; in the data active = activity change below about -50%; inconclusive = mostly about -30% to -49%
#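 THP-1 cells pretreated 1 hr with compounds (up to 57.5 uM final), then stimulated with LPS (250 ng/mL final) plus ATP (1.25 mM final); secreted IL-1B measured by AlphaLISA after 16 hr, decreased signal indicating inhibition.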
# HT1080 IDH1KD tx – kills HT-1080 cells with IDH1 knockdown; Potency, µM (doses to about 46.1 µM), inactives show at the highest dose activity, negative = toxicity, hits mostly cytotoxic; 360,000 tested, 2% active; AID 686971; HT-1080 IDH1 knockdown viability, ATP luminescence, 48 h;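 also: potency is read from the fitted curve at half-maximal effect; 0% = DMSO wells and -100% = cell-free medium wells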
#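 In this qHTS, HT-1080 cells depleted of IDH1 are exposed for 48 h at 37 °C to compound titrations. Toxicity is scored from CellTiter-Glo luminescence, with DMSO as full viability and medium alone as none.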
# TDP1 cell CPT – growth inhibition of DT40 Tdp1-/-;hTDP1 cells with camptothecin (screen for TDP1 inhibitors) | chicken DT40 Tdp1-/-;hTDP1 cells + 20 nM CPT, ATP luminescence, 48 h | AID 686979 | 420,000 tested, 12% active | Potency, µM (titrated, usually from 46.2 µM), inactives show at the top dose activity change, negative = growth inhibition, hits mostly inhibitors; also: potency is read from the fitted curve at half-maximal effect; nearly all actives have a fitted effect of over 55% in size
#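 Chicken DT40 Tdp1-/- cells complemented with human TDP1, 400 cells/well, exposed to compounds plus 20 nM camptothecin for at least 48 h at 37 C; viability read as ATP content by CellTiter-Glo luminescence.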
# HT1080-NT tox – kills 2HG-producing HT-1080-NT fibrosarcoma cells. HT-1080-NT fibrosarcoma viability, CellTiter-Glo ATP luminescence, 48 h. Potency, µM (series often up to 46.1 µM), for inactives: at the highest dose activity, negative = less viability, actives largely listed as cytotoxic. 360,000 tested, 1.6% active. AID 686970;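 also: NT is the 2HG producing partner of a matched IDH1 knockdown line; potency is read from the fitted curve at half-maximal effect; 0% = DMSO-treated cells and -100% = media-only wells without cells; nearly all actives have a fitted effect of over 55% in size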
#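 750 cells/well, RPMI + 5% FBS; 2 h settle, compound pin-transfer, 48 h at 37 degrees C. CellTiter-Glo 10 min RT, luminescence. Normalized to DMSO and media-only wells.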
# TDP1 cell noCPT – qHTS for Inhibitors of human tyrosyl-DNA phosphodiesterase 1 (TDP1): qHTS in cells in absence of CPT; DT40 Tdp1-/- hTDP1 cells, no CPT, ATP luminescence, 48 h; Potency, µM (top dose mostly 46.2 µM), inactives show at the top dose activity change, negative = growth inhibition, hits mostly inhibitors; AID 686978, 2013; 420,000 tested, 15% active; also: potency is read from the fitted curve at half-maximal effect; nearly all actives have a fitted effect of over 55% in size
#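 Camptothecin absent (DMSO only). Human TDP1-complemented DT40 knockout cells, 400 cells/well, 37 °C for minimum 48 hr; ATP measured via CellTiter-Glo, 30 min dark incubation, luminescence.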
# ELG1 repair inh – inhibitors of ELG1-dependent DNA repair in HEK293T cells; HEK293T ELG1-luciferase reporter, luminescence, 16 h; DNA damage induced by 5-fluorouridine; AID 504467; Potency, µM (doses to about 46.1 µM), for the others: at the highest dose activity change, negative = inhibition, most hits filed as inhibitors; 330,000 tested, 2.3% active; also: potency is read from the fitted curve at half-maximal effect; nearly all actives have a fitted effect of over 55% in size
#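 HEK293T cells expressing luciferase-tagged ELG1 (2,000/well) received 5-Fluorouridine plus compound or DMSO for 16 hr at 37 °C. Luciferase was read by ONE-Glo luminescence after 30 min at room temperature.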
# * marks the source's active call; other numbers are inactive results; u = inconclusive; x = no result given; [ ] = another dose, or the depositor's remark. Only some compounds are listed: those with a hit (about 19% of all), similar ones and a draw of the others. Unless noted, calls follow the shape of the dose curve; as a rule, active = well fitted curve in the direction sought with a large enough effect; inconclusive = small, poorly fitted or top-dose-only effect, or another doubt; inactive = no such curve, though single readings can be large; an effect the other way counts as inactive or inconclusive. Unless noted, % is scaled to controls: 0 for no effect and ±100 for the full control effect.
SMILES,IL1B secr inh,HT1080 IDH1KD tx,TDP1 cell CPT,HT1080-NT tox,TDP1 cell noCPT,ELG1 repair inh
COc1ccc(C(=O)N2CCC3(CC2)CCN(C(c2ccccc2)c2ccccc2)CC3)cc1,x,x,-8%,x,-16%,x
Cc1ccc(Cl)cc1NC(=O)Cn1nc2c(cc1=O)CC(C)CC2 (stereo unspecified),x,x,-17%,x,-33%,x
COc1ccc(CCCc2nnc(SCC(=O)Nc3ccc(Cl)cc3)o2)cc1,x,x,-14%,x,-25%,x
O=C(NCc1ccccc1)c1ccc(NC(=O)C2CCC2)cc1,-21,8%,6%,17%,-1%,x
Cc1nc(-c2ccc(S(=O)(=O)NCC3CCN(C(=O)OC(C)(C)C)CC3)s2)cs1,17,-8%,u,-26%,u,21µM*
O=C(CSc1nnc(-c2ccccc2)c(-c2ccccc2)n1)N1CCc2ccccc21,5,6%,16µM*,1%,u,-23%
CCc1ccc2oc(-c3ccc(NC(=O)c4ccc(OC)c(Br)c4)cc3)nc2c1,x,x,-15%,x,-25%,x
CC(=O)NCCNc1nc2cc(-c3ccsc3)sc2c(=O)n1C,33,17%,-22%,2%,-13%,x
COCCCn1c(=O)c2ccccc2n(CC(=O)N2CCCc3ccccc32)c1=O,7,-6%,26µM*,-2%,u,-5%
CCc1cccc(C)c1NC(=O)CN(C)Cc1ccccc1F,0,-5%,15µM*,0%,16µM*,-7%
CC1=C(Nc2ccc(C(=O)O)cc2)C(=O)c2ccccc2C1=O,30,u,u,u,u,-3%
CSc1nn(Cc2ccc(C)cc2)c(N)c1S(=O)(=O)c1ccccc1,x,x,21µM*,x,23µM*,x
Cc1ccccc1C1C(C#N)=C2N=C(N)c3c(sc4c3CCCCC4)N2C2=C1C(=O)CC(C)(C)C2 (stereo unspecified),-4,-13%,18µM*,-5%,u,-17%
CCc1nc2ccc(C(=O)Nc3cccc(NS(C)(=O)=O)c3)cn2c1N(C)C(=O)c1cccc(OC)c1,-78*,16%,-10%,7%,2%,x
CCCc1cc(=O)n2[nH]c(-c3ccccc3)cc2n1,13,11%,-14%,4%,u,u
COC(=O)c1ccc(NC(=O)CSc2nc(=O)n3cccc(C)c3n2)cc1,11,-3%,18µM*,-8%,u,-4%
Cn1cccc1C(=O)N1CCC2(CCCN(Cc3nccs3)C2)CC1,x,x,3%,x,u,x
CC1CCC2(CC1)NC(=O)N(CC(=O)Nc1cccc(C#N)c1)C2=O (stereo unspecified),0,-4%,-17%,-8%,2%,8%
COc1cc2cc(C(=O)NC(C)c3cccc4ccccc34)c(N)nc2cc1OC (stereo unspecified),u,18µM*,26µM*,26µM*,16µM*,x
O=C(CSc1nnc(-c2ccccc2)n1Cc1ccco1)Nc1ccc(S(=O)(=O)N2CCCC2)cc1,u,7.1µM*,u,-4%[9.24 µM],u,u
[O-][n+]1c(/C=C/c2ccccc2)ccc2ccccc21,-10,-17%,21µM*,-15%,16µM*,u
Cc1ncc(CO)c(/C=N/NC(=O)c2ccoc2C)c1O,62,-19%,u,-5%,u,u
Cc1ccc(C2(C)NC(=O)N(CC(=O)NCCN3C(=O)S/C(=C\c4cccnc4)C3=O)C2=O)cc1 (stereo unspecified),-30,-6%,u,-9%,-25%,x
c1cc2c(cc1C1CCCCC1)c1c3n2CCCNC3CCC1 (stereo unspecified),-83*,21µM*,7.3µM*,16µM*,6.5µM*,1%
COc1ccc(CCNC(=O)c2cnc3ccc(C)cn3c2=O)cc1,x,x,u,x,-26%,x
SMILES,IL1B secr inh,HT1080 IDH1KD tx,TDP1 cell CPT,HT1080-NT tox,TDP1 cell noCPT,ELG1 repair inh
CC(C)(C)NC(=O)C(c1cc2ccccc2o1)n1c(-c2ccc(-c3ccccc3)cc2)nc2ccccc21 (stereo unspecified),13,u,16µM*,u,u,x
C(=N\Nc1nc(-c2ccccc2)cs1)/c1ccncc1,u,1%,-24%,-1%,u,u
COc1ccccc1CNc1nc(NCc2ccc(C(C)C)cc2)c2sccc2n1,-83*,18µM*,9.2µM*,21µM*,2.9µM*,x
COCc1c(C(=O)OCC(=O)N2CCCC2=O)oc2ccccc12,15,0%,11%,8%,9%,25%
Cc1cc(/C=N/NC(=O)c2cccc([N+](=O)[O-])c2)c(C)n1-c1ccccc1,-80*,-17%,u,-8%,u,u
NC(=O)CCn1ccc2ccccc21,5,14%,-14%,5%,-3%,3%
Cc1ccccc1CN(c1ccc(C(=O)N2CCc3ccccc3C2)cc1)S(C)(=O)=O,-7,-6%,12µM*,-4%,15µM*,15µM*
Cc1ccc2c(c1)N(C(=O)N1CCC(C(=O)NCc3cccc(Br)c3)CC1)CCO2,x,x,u,x,21µM*,x
CSc1ccc(CN2CCC(Oc3ccc(C(=O)N4CCCC4)cc3)CC2)cc1,1,-27%,-20%,u,u,0%
CCCCN(c1ccccc1)c1ncnc(N)c1[N+](=O)[O-],-8,2%,u,7%,-27%,2.6µM*
CC(C)C[C@H](NC(=O)C1CCN(C(=O)[C@H](Cc2ccccc2)NC(=O)OC(C)(C)C)CC1)C(=O)O,-3,0%,2%,3%,35%,-3%
COc1cc2ncnc(NCc3cccs3)c2cc1OC,-6,0%,u,7%,-25%,-2%
Cc1ccc(-c2nc(CSc3nc4ccccc4c(=O)n3CCO)cs2)cc1,-10,-22%,u,-26%,16µM*,-2%
CC(=O)c1cn(CC(=O)Nc2cccc(C)c2C)c2ccccc12,30,u,u,0%,26µM*,-4%
N#Cc1ncccc1CCc1cccc(Cl)c1,-3,5%,6%,4%,-9%,x
COc1ccc(NC(=O)Cn2c(=O)oc3cc(S(=O)(=O)NCc4ccccc4)ccc32)c(OC)c1,x,x,8.2µM*,x,6.5µM*,x
Nc1cccc(-c2cn3ccsc3n2)c1,x,x,5%,x,-13%,x
O=C(NCC(c1ccco1)N1CCc2ccccc2C1)c1cccc([N+](=O)[O-])c1 (stereo unspecified),4,-1%,u,4%,u,-9%
